Results published in the supplement of paper PMC9492666.
Counter-ions that a name gives are not always drawn.

Columns and labels:
Details in all cases: 72 h
HCC1937 [1] = experiment: relative cell viability, compound alone, vs DMSO (fraction of DMSO control); higher = less growth inhibition
MDA-MB-231 [2] = experiment: as above
HCC1937 [3] = experiment: relative cell viability, compound + RSL3, vs DMSO (fraction of DMSO control); higher = less growth inhibition
MDA-MB-231 [4] = experiment: as above
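Wherever relative cell viability, compound + RSL3, vs DMSO is given: breast cancer cell viability read out with the CCK-8 kit after co-treatment of each compound with the ferroptosis inducer RSL3.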
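Wherever relative cell viability, compound alone, vs DMSO is given: viability read out with the CCK-8 kit in 96-well plates, screening a set of 303 compounds acting on lipid metabolism targets.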

Row | SMILES | relative cell viability (HCC1937 [1]) | relative cell viability (MDA-MB-231 [2]) | relative cell viability (HCC1937 [3]) | relative cell viability (MDA-MB-231 [4])
1 | O=C(CN1CCN(C(=O)c2ccco2)CC1)Nc1cc(C(F)(F)F)ccc1Cl | 0.767 | 0.892 |  | 
2 | CCC(=O)Nc1cccc(Oc2nc(Nc3ccc(N4CCN(C)CC4)cc3OC)ncc2Cl)c1 | 0.48 | 0.559 |  | 
3 | CCN(CC)Cc1ccc(C(=O)N(CCc2ccccc2OC)[C@@H]2CCNC2)cc1 | 1.45 | 0.979 |  | 
4 | CC(O)(CC(=O)O)CC(=O)O [Meglutol] | 0.748 | 0.891 |  | 
5 | CC(C)Cc1ccc([C@H](C)C(=O)O)cc1 [Dexibuprofen] | 1.36 | 0.905 |  | 
6 | O=C(OC(C(F)(F)F)C(F)(F)F)N1CCC(C(O)(c2ccc3c(c2)OCO3)c2ccc3c(c2)OCO3)CC1 | 1.06 | 0.855 |  | 
7 | C/C=C(\CC[C@@H](C)[C@H]1CC[C@H]2[C@@H]3CC=C4C[C@@H](O)CC[C@]4(C)[C@H]3CC[C@]12C)C(C)C [Fucosterol] | 1 | 0.968 |  | 
8 | COc1ccc(C(=O)/C=C/c2ccccc2)cc1 [4'-Methoxychalcone] | 0.73 | 0.889 |  | 
9 | O=C(O)Cn1nnc(-c2cc(N3CCC(Oc4cc(F)ccc4Br)CC3)no2)n1 | 0.842 | 0.882 |  | 
10 | O=c1ccc2cc(O)c(O)cc2o1 [Esculetin] + COC(=O)c1ccc([C@H]2c3[nH]c4ccccc4c3C[C@H](C(=O)OC)N2C(=O)CCl)cc1 [RSL3] |  |  | 0.301 | 0.497
11 | Nc1ccc(C(=O)O)c(O)c1 [Aminopar] + COC(=O)c1ccc([C@H]2c3[nH]c4ccccc4c3C[C@H](C(=O)OC)N2C(=O)CCl)cc1 [RSL3] |  |  | 0.822 | 0.662
12 | O=C1/C(=C/c2cccs2)CC/C1=C\c1cccs1 | 0.766 | 0.84 |  | 
13 | CC(C)(C)c1ccc(-c2nc3ccccc3[nH]2)cc1 + COC(=O)c1ccc([C@H]2c3[nH]c4ccccc4c3C[C@H](C(=O)OC)N2C(=O)CCl)cc1 [RSL3] |  |  | 0.529 | 0.399
14 | CN(CCOc1ccc(CC2SC(=O)NC2=O)cc1)c1ccccn1 (stereo not given) [Rosiglitazone HCl] | 0.781 | 0.947 |  | 
15 | CCN(CC)CCCC(C)Nc1c2ccc(Cl)cc2nc2ccc(OC)cc12 (stereo not given) [Quinacrine dihydrochloride] + COC(=O)c1ccc([C@H]2c3[nH]c4ccccc4c3C[C@H](C(=O)OC)N2C(=O)CCl)cc1 [RSL3] |  |  | 0.301 | 0.283
